From PubChem BioAssay AID434989 (The Scripps Research Institute Molecular Screening Center, 2010)
The campaign covered roughly 330,000 compounds. About 1,400 (0.42%) were called active.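 How the source made its calls: active means inhibition above its plate's threshold, mean inhibition of all tested compounds on the plate plus 3 SD (cut at about 37% in these data); inactive means the rest.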 For the sample, actives were picked, then their nearest neighbours and some compounds at random.

target: Orexin/Hypocretin receptor type 1 (Homo sapiens) (UniProt O43613); assay: OX1R (HCRTR1) antagonists, primary screen, fluorescence, CHO/OX1R cells, Fluo-8 calcium, orexin A (AID 434989); details: Fluo-8 calcium fluorescence, at 5 µM, hits give high values;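 further: 0% = orexin A challenge wells and 100% = SB-334867-A antagonist wells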
Sequence (O43613 whole entry, looked up): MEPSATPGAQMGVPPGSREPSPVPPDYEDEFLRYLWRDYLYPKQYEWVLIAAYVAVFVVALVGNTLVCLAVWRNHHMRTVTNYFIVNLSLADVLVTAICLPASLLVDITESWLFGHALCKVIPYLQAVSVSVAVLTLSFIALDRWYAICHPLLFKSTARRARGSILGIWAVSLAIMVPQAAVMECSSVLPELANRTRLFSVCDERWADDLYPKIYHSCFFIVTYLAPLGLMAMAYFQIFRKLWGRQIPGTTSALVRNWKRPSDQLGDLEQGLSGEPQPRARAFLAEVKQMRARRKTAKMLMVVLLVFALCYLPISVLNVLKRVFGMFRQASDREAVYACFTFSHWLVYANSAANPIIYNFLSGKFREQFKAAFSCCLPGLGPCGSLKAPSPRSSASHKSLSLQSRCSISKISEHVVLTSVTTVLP

Row | SMILES | inhibition
1 | COc1ccc(NC(=O)Nc2ccc3c(c2)C(=O)N([C@H](C)CO)C[C@H](C)[C@@H](CN(C)C(=O)Nc2ccc4c(c2)OCO4)O3)cc1 | 1.29% (inactive)
2 | Cc1cc(C)cc(NC(=O)C2CCCN2S(=O)(=O)c2cccc3cccnc23)c1 (stereo unspecified) | 104% (active)
3 | COc1ccc2nc3n(c(=O)c2c1)-c1ccc(Cl)cc1C(=O)NC3Cc1ccccc1 (stereo unspecified) | -24.8% (inactive)
4 | O=C(Cn1ccc2cc(S(=O)(=O)N3CCCC3)ccc21)NCc1ccccc1 | -25.5% (inactive)
5 | Cc1cc(C)nc(NC(=O)Nc2ccccc2C(F)(F)F)n1 | -30.4% (inactive)
6 | CCn1c(=S)[nH]c2cc(S(=O)(=O)N3CCOCC3)ccc21 | -24.1% (inactive)
7 | CC(=O)N/C(=C/c1ccc(Cl)cc1)C(=O)NCCc1c[nH]c2ccccc12 | -8.41% (inactive)
8 | Cc1ccc(CNC(=O)Cn2cnc3c(NCc4ccccc4)ncnc32)o1 | 10.5% (inactive)
9 | O=C(Nc1ccc2ccccc2c1)Nc1ccc2snnc2c1 | 41.4% (active)
10 | O=C(COC(=O)/C=C/c1ccc(Br)o1)Nc1cccc(S(=O)(=O)N2CCOCC2)c1 | -6.48% (inactive)
11 | COc1cc(OC)c(C(=O)NNC(=O)c2ccccc2-n2cccc2)cc1OC | -4.23% (inactive)
12 | Cc1noc(C)c1S(=O)(=O)N(C)C[C@H]1Oc2ccc(NC(=O)C3CCCCC3)cc2C(=O)N([C@H](C)CO)C[C@@H]1C | -7.01% (inactive)
13 | COc1ccc(S(=O)(=O)N2CCCCCC2)cc1NC(=O)Cc1ccc(OC)c(OC)c1 | -23.5% (inactive)
14 | C=CC[C@H](CC(=O)NCCO)C(=O)N[C@@H](COC(=O)[C@@H](CC=C)Cc1ccc(F)cc1)Cc1c[nH]c2ccccc12 | -17.6% (inactive)
15 | CC(C)COc1ccc(C(=O)NNC(=O)CCC(=O)c2cccs2)cc1 | -18.4% (inactive)
16 | C=CCC1(CC=C)CCCN1C(=O)c1cc(COc2ccc(-n3cncn3)cc2)on1 | 34.5% (active)
17 | C/C(N)=C(/C#N)C(=O)COC(=O)c1cc(-c2cccc(Br)c2)nc2ccccc12 | 15.2% (inactive)
18 | CCN(CC)c1ccc(/C=N/NC(=O)c2cnccn2)c(O)c1 | 48.7% (active)
19 | COc1ccc(S(=O)(=O)N(C)C[C@H]2Oc3ccc(NS(=O)(=O)c4cccs4)cc3CC(=O)N([C@H](C)CO)C[C@H]2C)cc1 | -17.2% (inactive)
20 | O=C(COC(=O)Cc1ccc([N+](=O)[O-])cc1)NC1CCCCCC1 | -29.4% (inactive)
21 | O=C(NCCN1C(=O)S/C(=C\c2cccnc2)C1=O)c1cccc(OC(F)F)c1 | -28.3% (inactive)
22 | COc1cccc(/C=N/NC(=O)c2[nH]nc3c2CCc2ccccc2-3)c1O | 38.6% (active)
23 | O=C(/C=C(O)/C=C/c1ccc(O)cc1)/C=C/c1ccc(O)cc1 | 88% (active)
24 | NCCN1CCN2C(=O)CN(C(=O)c3ccccc3)CC12 (stereo unspecified) | 3.19% (inactive)
25 | Cn1c(N)c(C(=O)COC(=O)c2cccc(S(=O)(=O)N3CCOCC3)c2)c(=O)n(C)c1=O | -27.4% (inactive)
26 | COc1cccc(NC(=O)NCc2ccc(F)cc2)c1 | -1.97% (inactive)
